According to PubChem BioAssay (NCATS):
Unmarked numbers belong to inactive results. Inconclusive results are not listed. Calls of active or inactive are those of the source. Unless noted, calls follow the shape of the full dose curve.

Each molecule was assayed against Cytochrome P450 3A4 (Homo sapiens) (UniProt P08684) (assay: qHTS Assay for Inhibitors and Substrates of Cytochrome P450 3A4 (AID 884; active = well fitted curve in the direction sought with a large enough effect; an effect the other way counts as inactive or inconclusive; also: nearly all actives have a fitted effect of over 50% in size; also: potency is read from the fitted curve at half-maximal effect; as to activity change, negative = inhibition: % is scaled to controls: 0 for no effect and ±100 for the full control effect)). Settings: recombinant CYP3A4, Luciferin-PPXE luminescence; series mostly up to 57.1 µM; activity change, negative = inhibition: at the top concentration.
Cytochrome P450 3A4 (Homo sapiens), sequence (P08684 whole entry, looked up): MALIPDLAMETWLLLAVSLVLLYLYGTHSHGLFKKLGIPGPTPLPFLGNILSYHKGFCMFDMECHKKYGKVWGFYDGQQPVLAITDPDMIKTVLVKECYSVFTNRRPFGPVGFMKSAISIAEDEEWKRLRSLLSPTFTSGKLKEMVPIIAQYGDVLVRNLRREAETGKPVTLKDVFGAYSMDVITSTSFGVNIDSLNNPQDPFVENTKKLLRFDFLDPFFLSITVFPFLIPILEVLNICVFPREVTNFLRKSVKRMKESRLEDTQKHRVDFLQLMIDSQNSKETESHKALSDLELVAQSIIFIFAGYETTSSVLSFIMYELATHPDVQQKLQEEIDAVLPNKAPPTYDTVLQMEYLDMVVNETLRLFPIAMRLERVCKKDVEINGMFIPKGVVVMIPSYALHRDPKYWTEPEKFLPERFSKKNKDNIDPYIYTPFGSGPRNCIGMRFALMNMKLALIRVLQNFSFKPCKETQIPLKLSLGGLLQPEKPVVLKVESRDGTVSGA
Summary of the method: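 20 nM human CYP3A4 with 25 uM Luciferin-PPXE (at KM) in 200 mM KPO4, preincubated 10 min with compound; NADPH regeneration started a 60 min RT reaction. Luciferin detected by luminescence, normalized to 57 uM ketoconazole as full inhibition.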

| SMILES | Potency | activity change, negative = inhibition |
| --- | --- | --- |
| O=C1c2c(O)ccc([N+](=O)[O-])c2C(=O)c2c([N+](=O)[O-])ccc(O)c21 | 7.94 µM (active) |  |
| C=CCn1c(=O)n(CC=C)c(=O)n(CC=C)c1=O | 10 µM (active) |  |
| C=C(C)c1ccccc1 |  | -1.59% |

What follows are molecules tested against Cytochrome P450 3A4 (Homo sapiens) (UniProt P08684) (assay: qHTS Assay for Activators of Cytochrome P450 3A4 (AID 885; active = well fitted curve in the direction sought with a large enough effect; an effect the other way counts as inactive or inconclusive; also: nearly all actives have a fitted effect of over 65% in size)). Settings: recombinant CYP3A4, Luciferin-PPXE luminescence, 60 min; series mostly up to 57.1 µM; activity change, positive = activation: at the top concentration.
Summary of the method: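 20nM CYP3A4 + 25uM Luciferin-PPXE (=KM), 200mM KPO4; cpd 10 min RT; NADPH regen, 60 min RT; stop w/ detection buffer, 20 min; luminescence. Normalized to 57 uM ketoconazole.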

| SMILES | activity change, positive = activation |
| --- | --- |
| O=C1c2c(O)ccc([N+](=O)[O-])c2C(=O)c2c([N+](=O)[O-])ccc(O)c21 | -97.9% |
| Cc1ccc(N)cc1[N+](=O)[O-] | -35.3% |
| c1ccc2c(c1)ccc1ncccc12 | -31.2% |
| Cc1cc(C)c(N)cc1C | -38.3% |
| C=CCn1c(=O)n(CC=C)c(=O)n(CC=C)c1=O | -73.1% |
| COc1ccc(C)cc1N | -51% |

What follows are molecules tested against Peroxisome proliferator-activated receptor delta (Homo sapiens) (UniProt Q03181) (assay: qHTS assay for small molecule agonists of peroxisome proliferator-activated receptor delta signaling (AID 588534;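 also: 0% = DMSO basal wells and 100% = positive control agonist at 10 µM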)). Settings: HEK293T PPARdelta-UAS-bla, beta-lactamase ratio, 18 h; series mostly up to 76.7 µM; activation: at the top concentration.
Peroxisome proliferator-activated receptor delta (Homo sapiens), sequence (Q03181 whole entry, looked up): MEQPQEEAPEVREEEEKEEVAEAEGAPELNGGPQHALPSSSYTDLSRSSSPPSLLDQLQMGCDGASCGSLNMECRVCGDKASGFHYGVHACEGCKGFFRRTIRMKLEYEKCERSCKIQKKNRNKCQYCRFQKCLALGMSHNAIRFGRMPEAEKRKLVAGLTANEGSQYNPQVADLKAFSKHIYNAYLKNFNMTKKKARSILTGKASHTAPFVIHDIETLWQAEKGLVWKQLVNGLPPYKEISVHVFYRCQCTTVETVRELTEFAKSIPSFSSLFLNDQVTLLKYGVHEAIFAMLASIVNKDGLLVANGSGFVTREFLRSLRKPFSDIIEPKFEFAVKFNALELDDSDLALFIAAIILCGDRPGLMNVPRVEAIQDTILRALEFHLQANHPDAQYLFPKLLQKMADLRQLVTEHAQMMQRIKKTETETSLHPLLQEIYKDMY
Summary of the method: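 Fluorescence from CCF4 substrate cleavage by beta-lactamase reporter, read 2 hrs at RT, measured agonist activity. Compounds were tested with 18 hrs exposure at 37 C. Concentration-response data fitted to Hill equation.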

| SMILES | activation | outcome |
| --- | --- | --- |
| CC(CCl)OC(C)CCl (centres undefined) | -2.31% |  |
| O=C1c2c(O)ccc([N+](=O)[O-])c2C(=O)c2c([N+](=O)[O-])ccc(O)c21 | -13.9% |  |
| O=C(Nc1ccccc1)c1ccccc1O | -2.43% |  |
| COc1ccc(N=[N+]([O-])c2ccc(OC)cc2)cc1 | 8.39% |  |
| Cc1ccc(N)cc1[N+](=O)[O-] | -6.49% |  |
| O=NO |  | inactive |
| OCC(CBr)(CBr)CBr | -1.4% |  |
| Cc1cccc(C)c1 | 6.84% |  |
| C=CCCC | 12.3% |  |
| c1ccc2c(c1)ccc1ncccc12 | 2.37% |  |
| O=C1OC(=O)c2c(Br)c(Br)c(Br)c(Br)c21 |  | inactive |
| Cc1cc(C)c(N)cc1C | 5.22% |  |
| C=CCn1c(=O)n(CC=C)c(=O)n(CC=C)c1=O | 1.38% |  |
| C=C(C)c1ccccc1 | 3.84% |  |
| Cc1ccc(N)c([N+](=O)[O-])c1 |  | inactive |
| COc1ccc(C)cc1N | -3.95% |  |

Each molecule was assayed against Peroxisome proliferator-activated receptor gamma (Homo sapiens) (UniProt P37231) (assay: qHTS assay for small molecule antagonists of peroxisome proliferator-activated receptor gamma signaling (AID 588537; active = well fitted inhibition curve with a large enough effect in the signal ratio, with a control signal flat, not every such curve was filed as active; the % refers to the signal ratio; also: potency is read from the fitted curve at half-maximal effect)). Settings: HEK293 PPARg-UAS-bla, beta-lactamase ratio, antagonist mode; series mostly up to 76.8 µM; activity, negative = inhibition: at the top concentration.
Peroxisome proliferator-activated receptor gamma (Homo sapiens), sequence (P37231 whole entry, looked up): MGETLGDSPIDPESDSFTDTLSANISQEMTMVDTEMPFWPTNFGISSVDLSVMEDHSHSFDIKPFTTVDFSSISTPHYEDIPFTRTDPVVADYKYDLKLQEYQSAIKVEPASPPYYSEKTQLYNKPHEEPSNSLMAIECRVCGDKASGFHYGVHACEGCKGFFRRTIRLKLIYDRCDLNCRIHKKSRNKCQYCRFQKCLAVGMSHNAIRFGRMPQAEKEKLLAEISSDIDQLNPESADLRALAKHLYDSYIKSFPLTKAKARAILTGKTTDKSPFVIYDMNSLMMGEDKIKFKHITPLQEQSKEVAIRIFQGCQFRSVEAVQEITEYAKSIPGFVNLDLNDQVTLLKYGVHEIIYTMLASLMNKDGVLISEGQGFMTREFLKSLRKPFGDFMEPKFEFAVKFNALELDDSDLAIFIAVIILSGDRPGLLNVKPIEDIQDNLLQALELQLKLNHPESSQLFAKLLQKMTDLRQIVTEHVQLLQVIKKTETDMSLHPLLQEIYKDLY
Summary of the method: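 Antagonist mode, beta-lactamase reporter in HEK293; charcoal/dextran FBS 1%; 3000 cells/well, 37 C 6-6.5 h; cpd titration + rosiglitazone 50 nM final, 16 h 37 C; CCF4, 2 h RT; 460/530 nm; Hill fit → IC50, efficacy.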

| SMILES | Potency |
| --- | --- |
| CC(C)NC(=O)N1CC(=O)N(c2cc(Cl)cc(Cl)c2)C1=O | 44.7 µM (active) |
| CCOCn1c(-c2ccc(Cl)cc2)c(C#N)c(Br)c1C(F)(F)F | 39.8 µM (active) |
| CON=C(C(=O)OC)c1ccccc1CO/N=C(\C)c1cccc(C(F)(F)F)c1 | 35.5 µM (active) |

What follows are molecules tested against Thyroid hormone receptor beta (Homo sapiens) (UniProt P10828) (assay: qHTS assay for small molecule agonists of thyroid hormone receptor beta signaling (AID 588545;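 also: 0% = DMSO only and 100% = 10 nM T3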)). Settings: TR-UAS-bla GripTite HEK 293, beta-lactamase ratio, agonist mode, 18 h; series mostly up to 76.7 µM; activation: at the top concentration.
Thyroid hormone receptor beta (Homo sapiens), sequence (P10828 whole entry, looked up): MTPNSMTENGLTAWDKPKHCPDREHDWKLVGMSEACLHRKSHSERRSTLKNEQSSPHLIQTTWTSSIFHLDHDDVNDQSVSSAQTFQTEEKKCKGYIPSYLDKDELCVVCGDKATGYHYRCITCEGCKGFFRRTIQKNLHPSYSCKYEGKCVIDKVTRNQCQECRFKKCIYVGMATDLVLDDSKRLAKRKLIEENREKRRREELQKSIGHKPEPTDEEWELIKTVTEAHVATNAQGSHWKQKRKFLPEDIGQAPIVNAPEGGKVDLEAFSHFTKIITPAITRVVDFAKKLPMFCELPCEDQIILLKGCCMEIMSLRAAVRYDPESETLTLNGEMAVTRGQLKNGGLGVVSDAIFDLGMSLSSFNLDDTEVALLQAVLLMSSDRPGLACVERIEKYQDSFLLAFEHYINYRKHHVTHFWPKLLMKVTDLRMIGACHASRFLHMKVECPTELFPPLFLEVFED
Summary of the method: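 Beta-lactamase reporter activity under TR response element control is measured in HEK 293 cells after 18 hrs compound exposure. Signal is ratiometric CCF4 fluorescence, 460/530 nm.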

| SMILES | activation |
| --- | --- |
| CC(C)NC(=O)N1CC(=O)N(c2cc(Cl)cc(Cl)c2)C1=O | 6.29% |
